Bioassay records from PubChem BioAssay.
Sampled rows, rich in hits. Any-hit rate of the full collection: about 1.2%.
GSH bead fluor = compound fluoresces at 488/530 nm on GSH beads. GSH beads flow cytometry, compound fluorescence 488/530 nm; active compounds read high. fluorescence (KMESF) at 10 µM. 0.25% of 190,000 active. AID 1776; in the data active = fluorescence above about 89;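 note: glutathione beads carrying GST-tagged Bcl family fusion proteins plus one bare bead set; values are compound well signal with DMSO vehicle wells as background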
RGS8-Gao = human RGS8-Galphao interaction regulation | multiplexed bead flow cytometry, RGS8-Galphao binding; actives lie on both sides | AID 1423 | response (percent of control binding), % at 10 µM | P09471 | 0.34% of 220,000 active; in the data active = response below about 60% or above about 140%; inactive = in between;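 note: Galphao activated as the GDP aluminium fluoride complex binding bead-coupled RGS8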
Avidin fluor = compound fluoresces at 488/530 nm on avidin beads; compound fluorescence 488/530 nm, flow cytometry; active compounds read high; fluorescence (KMESF) at 10 µM; 0.38% of 220,000 active; AID 1775; in the data active = fluorescence above about 47
RGS16-Gao HTS = RGS16-Galphao interaction regulator (human); O15492+P09471; bead-based flow cytometry RGS16-Galphao binding, fluorescence; actives lie on both sides; binding response (% of control), % at 10 µM; 0.38% of 220,000 active; AID 1441;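 note: Galphao activated by GDP with aluminum fluoride before binding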
RGS7-Gao reg = modulates binding of RGS7 to human Galphao | 0.35% of 220,000 active | binding response (% of control), % at 10 µM | Multiplexed bead flow cytometry; actives lie on both sides; in the data active = binding response below about 49% or above about 150%; inconclusive = no clear call, values can overlap the other calls; inactive = in between;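 note: fluorescent Galphao held in activated GDP-AlF4 state binding bead-coupled RGS7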
RGS4-Gao reg = human RGS4-Galphao interaction regulation | 0.33% of 220,000 active | binding response (% of control), % at 10 µM | Multiplexed bead flow cytometry, RGS4-Galphao binding; actives lie on both sides | AID 1415; in the data active = binding response below about 49% or above about 150%; inactive = in between;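 note: fluorescent Galphao activated with aluminum fluoride binding bead-coupled RGS4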
RGS-Gao = regulators of human RGS4-Galphao interaction | shares compounds with RGS16-Gao HTS | 99% of 1,600 active | RGS4–Galpha-o binding response, % at 10 µM | multiplexed bead flow cytometry, RGS–Galpha-o binding;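 note: fluorescently labeled Galpha-o bound to GDP with aluminium fluoride binding biotinylated RGS beads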
Target sequence (P09471 whole entry, looked up): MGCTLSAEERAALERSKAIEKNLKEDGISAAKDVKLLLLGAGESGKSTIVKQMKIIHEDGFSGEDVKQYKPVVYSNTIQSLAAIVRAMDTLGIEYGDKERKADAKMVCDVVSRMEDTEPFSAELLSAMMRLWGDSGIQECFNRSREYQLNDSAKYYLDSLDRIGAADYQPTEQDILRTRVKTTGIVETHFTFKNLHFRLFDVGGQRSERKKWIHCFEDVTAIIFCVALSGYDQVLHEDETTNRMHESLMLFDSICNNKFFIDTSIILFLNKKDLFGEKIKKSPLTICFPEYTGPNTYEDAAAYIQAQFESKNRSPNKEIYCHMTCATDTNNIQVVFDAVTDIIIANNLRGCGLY
Target sequence (P49798 whole entry, looked up): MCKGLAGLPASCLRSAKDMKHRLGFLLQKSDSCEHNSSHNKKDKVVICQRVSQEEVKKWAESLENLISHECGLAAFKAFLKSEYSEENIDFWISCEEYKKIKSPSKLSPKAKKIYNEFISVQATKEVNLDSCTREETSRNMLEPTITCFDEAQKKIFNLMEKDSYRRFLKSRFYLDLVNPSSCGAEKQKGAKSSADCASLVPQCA
Avidin counter = biotin-avidin bead binding disruption counter-screen | streptavidin beads, fluorescein-biotin binding, flow cytometry | AID 1783 | shares compounds with RGS16-Gao HTS | 1,700 tested, under 10 active | inhibition, % at 10 µM;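 active = inhibition above 50%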;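 note: median green fluorescence of gated singlet beads compared with DMSO control wells; 0% = DMSO wells and 100% = complete loss of bead fluorescence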
RGS8-Gao confirm = RGS8-Galphao interaction regulation, single point confirmation; 3% of 1,700 active; bead-based flow cytometry RGS8-Galphao binding, fluorescence; actives lie on both sides; shares compounds with RGS16-Gao HTS; binding response (% of control), % at 10 µM; in the data active = binding response below about 72% or above about 130%; inactive = in between;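 note: Galphao activated as GDP AlF4 complex before binding bead RGS8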
RGS7-Gao confirm = confirmation of regulators of human RGS7-Galphao interaction | response (percent of control binding), % at 10 µM | bead-based flow cytometry RGS7-Galphao binding; actives lie on both sides | 7.8% of 1,700 active | shares compounds with RGS16-Gao HTS; in the data active = response below about 75% or above about 130%; inactive = in between;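 note: fluorescent Galphao activated with GDP and aluminum fluoride binding bead-coupled RGS7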
RGS16-Gao conf = RGS16-Galphao interaction regulation, single point confirmation | response (% of control binding), % at 10 µM | shares compounds with RGS16-Gao HTS | 4% of 1,700 active | bead-based flow cytometry, RGS16-Galphao binding; actives lie on both sides | AID 1838; in the data active = response below about 74% or above about 130%; inactive = in between;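 note: Galphao activated as the GDP aluminium fluoride complex binding bead-coupled RGS16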
RGS4-Gao single = RGS4-Galphao interaction regulation, single point confirmation | AID 1840 | binding response (% of control), % at 10 µM | 4% of 1,700 active | shares compounds with RGS16-Gao HTS | RGS4-Galphao binding, multiplexed bead flow cytometry; actives lie on both sides; in the data active = binding response below about 74% or above about 130%; inactive = in between
RGS19-Gao single = confirmation of regulators of human RGS19-Galphao interaction; shares compounds with RGS16-Gao HTS; bead-based flow cytometry RGS19-Galphao binding; actives lie on both sides; response (percent of control binding), % at 10 µM; 5% of 1,700 active; AID 1841; in the data active = response below about 50% or above about 160%; inactive = in between;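 note: 100% = no compound control and 0% = blank background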
Numbers without * were called inactive; [ ] = another dose, or the depositor's remark. Unless noted, the rule behind the calls is not given here.

Results for CC(=O)N1CCN(c2c(F)c(F)c(C(F)(F)F)c(F)c2F)CC1 ?
GSH bead fluor: 9; RGS8-Gao: 104; Avidin fluor: 9; RGS16-Gao HTS: 109; RGS7-Gao reg: 102; RGS4-Gao reg: 105

How did O=c1[nH]c2ccccc2nc1/C=C/c1ccc(Cl)cc1 do in these assays?
GSH bead fluor: 10; Avidin counter: 0; RGS8-Gao confirm: 101; RGS7-Gao confirm: 99; RGS16-Gao conf: 101; RGS4-Gao single: 102; RGS19-Gao single: 102

What do the screens show for `Cc1ccc(C(=O)c2cc([N+](=O)[O-])ccc2N2CCOCC2)cc1`?
GSH bead fluor: 7; RGS8-Gao: 85; Avidin fluor: 6; RGS16-Gao HTS: 21*; RGS7-Gao reg: 89; RGS4-Gao reg: 92; RGS-Gao: 92*; Avidin counter: 5; RGS8-Gao confirm: 101; RGS7-Gao confirm: 99; RGS16-Gao conf: 99; RGS4-Gao single: 99; RGS19-Gao single: 104

How did COc1cc2c(C)nc3c(c(C)nn3-c3ccccc3)c2cc1OC do in these assays?
GSH bead fluor: 16; RGS8-Gao: 92; Avidin fluor: 5; RGS16-Gao HTS: 109; RGS7-Gao reg: 85; RGS4-Gao reg: 98

How did Cc1cc(C)cc(OC(=O)C23CCC(C)(C(=O)O2)C3(C)C)c1 (stereo unspecified) do in these assays?
GSH bead fluor: 10; RGS8-Gao: 96; Avidin fluor: 9; RGS16-Gao HTS: 94; RGS7-Gao reg: 90; RGS4-Gao reg: 93

Results for c1ccc(CCn2nnnc2C(c2cccnc2)N2CCN(c3ccccc3)CC2)cc1 (stereo unspecified) ?
GSH bead fluor: 7; RGS8-Gao: 88; Avidin fluor: 10; RGS16-Gao HTS: 80; RGS7-Gao reg: 85; RGS4-Gao reg: 77

What do the screens show for `CCN(C(=O)c1cc2cccc(OC)c2oc1=O)C1CCCCC1`?
GSH bead fluor: 18; RGS8-Gao: 85; Avidin fluor: 112*; RGS16-Gao HTS: 223*[activator]; RGS7-Gao reg: 188*[activator]; RGS4-Gao reg: 187*[activator]; Avidin counter: 3; RGS8-Gao confirm: 99; RGS7-Gao confirm: 101; RGS16-Gao conf: 96; RGS4-Gao single: 99; RGS19-Gao single: 100

What do the screens show for `COc1cccc(-c2noc(CCCC(=O)Nc3ccc(C(N)=O)cc3)n2)c1`?
GSH bead fluor: 16; RGS8-Gao: 99; Avidin fluor: 11; RGS16-Gao HTS: 103; RGS7-Gao reg: 99; RGS4-Gao reg: 100

Results for Cc1ccc(NS(=O)(=O)c2ccc(OCC(=O)NCc3cccnc3)cc2)cc1 ?
GSH bead fluor: 13; RGS8-Gao: 69; Avidin fluor: 1; RGS16-Gao HTS: 23*; RGS7-Gao reg: 88; RGS4-Gao reg: 89; RGS-Gao: 89*; Avidin counter: 1; RGS8-Gao confirm: 98; RGS7-Gao confirm: 94; RGS16-Gao conf: 100; RGS4-Gao single: 96; RGS19-Gao single: 95
